# aSyn rescue – alpha-synuclein toxicity inhibition in yeast; 370,000 compounds, 0.14% hits; Potency, µM (top dose mostly 46.1 µM), inactives show at the top dose growth rescue (activation), actives largely listed as activators; Yeast expressing alpha-synuclein, growth rescue, BacTiter-Glo, 24 h; note: % of control where 0% means no effect; nearly all actives have a fitted effect of over 65% in size
#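 Readout is rescue of growth in alpha-synuclein-expressing yeast, so inhibitors of toxicity appear as activators. Growth after 24 hr at 30 deg C in galactose medium is quantified by luminescence.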
# MBNL1 CUG block – inhibitors of human MBNL1 binding to CUG repeat RNA. 280,000 compounds, 0.036% hits. TR-FRET MBNL1-His/biotin-(CUG)12 binding, 665/545 ratio. Potency, µM (titrated, usually from 57.5 µM), without a hit: at the top dose activity change, negative = inhibition, actives largely listed as inhibitors; active = well fitted inhibition curve with a large enough effect in the signal ratio, with a control signal flat, not every such curve was filed as active; inconclusive = small, poorly fitted or top-dose-only effect, or effect the other way, or a change in a side signal; inactive = no such curve, though single readings can be large or run the other way; the % refers to the signal ratio; note: % is set by controls: 0 for no effect and ±100 for the full control effect
# Target sequence (Q9NR56 whole entry, looked up): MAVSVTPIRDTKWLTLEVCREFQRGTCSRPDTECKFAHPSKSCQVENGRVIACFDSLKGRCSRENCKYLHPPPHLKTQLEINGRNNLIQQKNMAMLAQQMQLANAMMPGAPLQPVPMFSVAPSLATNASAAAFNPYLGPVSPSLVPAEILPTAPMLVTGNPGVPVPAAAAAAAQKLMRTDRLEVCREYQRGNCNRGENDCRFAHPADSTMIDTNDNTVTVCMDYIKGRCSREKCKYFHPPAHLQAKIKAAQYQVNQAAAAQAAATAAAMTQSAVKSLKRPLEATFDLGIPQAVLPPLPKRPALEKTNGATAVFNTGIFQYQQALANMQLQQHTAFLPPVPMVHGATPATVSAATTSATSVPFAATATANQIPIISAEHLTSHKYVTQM
#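 Compound titration spanned 92 nM–58 uM against the MBNL1-His/biotin-(CUG)12 complex. After 60 min at room temperature with 5 nM streptavidin-XL665 and 0.055 ng/ul terbium anti-His, ratiometric 665/545 nm emission (Ex 340 nm) normalized to controls.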
# Abeta rescue – A-beta toxicity reversal in yeast; yeast expressing A-beta42, growth rescue, OD600, 48 h; response scale: 0% DMSO, 100% iron-clioquinol control; Potency, µM (series often up to 46.1 µM), hits mostly activators; 410,000 compounds, 0.063% hits; AID 1347071; note: nearly all actives have a fitted effect of over 55% in size
#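 Yeast A-beta toxicity model in growth medium with pinned compounds, 48 h at 30 C; growth read as absorbance at 600 nm. Normalized to FeCl3/clioquinol equimolar mix (positive) and DMSO (negative).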
# Glioma ERSR ind – ER stress response induction in glioma; U87-MG GRP78 promoter luciferase reporter, 16 h; Potency, µM, without a hit: top-dose activation, hits mostly activators; 420,000 compounds, 0.02% hits; AID 602332; note: series mostly up to about 76 µM; % of control where 0% means no effect; nearly all actives have a fitted effect of over 35% in size
#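 Stably transfected U87-MG glioma cells carrying a GRP78-based luciferase sensor; 16 h compound incubation. Luminescence end-point read 10 min after Bright-Glo addition at room temperature.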
# TDP-43 yeast inh – TDP-43 toxicity inhibition in yeast; TDP-43 expressing yeast growth rescue, BacTiter-Glo, 24 h; Potency, µM (series often up to 46.1 µM), inactives show top-dose growth rescue (activation), hits mostly activators; AID 652104; 410,000 compounds, 1.8% hits; note: % of control where 0% means no effect; nearly all actives have a fitted effect of over 50% in size
#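 Yeast expressing TDP-43 (pregrown in raffinose, seeded at OD600=0.02 in galactose medium) exposed to compounds 24 hr at 30 deg C. Growth read by BacTiter-Glo luminescence; rescue of toxicity appears as increased signal.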
# FUS yeast rescue – FUS proteinopathy suppression in yeast; S. cerevisiae FUS-expressing, growth rescue, OD600, 24 h; Potency, µM (highest dose often 76.6 µM), actives largely listed as activators; 390,000 compounds, 0.24% hits; AID 1347120;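 note: plate controls were DMSO vehicle for no effect and reference control for full effect; nearly all actives have a fitted effect of over 55% in size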
#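 Read-out: OD at 600 nm after 24hr at 30C, reporting rescue of FUS-induced yeast toxicity. Cells at OD 0.005 in galactose (2%) minimal medium; compounds tested in a dilution series; CP55940 titration from 92uM final as control.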
# * = called active by the depositor; i = inactive; ? = inconclusive; . = no result given; [ ] = remark or other dose. Compounds with a hit are over-represented: about 2% of the library has one in this group of screens. Unless noted, calls come from the whole dose curve; as a rule, active = well fitted curve in the direction sought with a large enough effect; inconclusive = small, poorly fitted or top-dose-only effect, or another doubt; inactive = no such curve, though single readings can be large; an effect the other way counts as inactive or inconclusive. Potency is the fitted concentration of half-maximal effect.
SMILES,aSyn rescue,MBNL1 CUG block,Abeta rescue,Glioma ERSR ind,TDP-43 yeast inh,FUS yeast rescue
COc1cc(OC)c(OC)cc1CN1CCCC(c2nc(C)ncc2-c2ccc(F)cc2)C1 (configuration not stated),.,.,.,-2%,.,.
O=C1C2C(C(=O)N1/N=C/c1ccc([N+](=O)[O-])o1)C1C=CC2C12CC2 (configuration not stated),26%,?,i,-14%,18µM*,.
CCCCOCCCNC(=O)C[C@H]1C(=O)N(Cc2ccc(OC)cc2)C2=CCCC[C@@]21C(=O)OCC,.,.,.,.,.,i
O=C1CC(c2ccccc2)=Nc2ccccc2N1Cc1ccccc1,10%,.,i,1%,13µM*,i
CCOC(=O)c1c(-c2ccc(-c3ccccc3)cc2)csc1NC(=O)CCN1CCOCC1,-28%,15%,i,-5%,14µM*,?
Nc1cc(N2CCCC2)ccc1[N+](=O)[O-],2%,13%,i,1%,23%,i
C=Nc1ccc(/C=C/c2ccnc3ccccc23)cc1,.,.,.,-5%,.,.
COc1cc(OC)c(C2SCCCS2)cc1OC,0%,1%,i,-3%,35µM*,.
O=C(c1ccco1)N1CCN(S(=O)(=O)c2ccc(Cl)cc2)CC1,-5%,4%,i,-2%,?,i
O=C(CCl)N1c2ccccc2OCC1c1ccccc1 (configuration not stated),11%,-13%,i,8%,30%,i
Cc1c(C=O)c2ccccn2c1C(=O)c1ccc(Cl)c([N+](=O)[O-])c1,-1%,2%,i,0%,5%,i
CN(C)S(=O)(=O)Oc1cccc(C(=O)Nc2ccc(Cl)cc2)c1,-19%,-14%,i,-4%,22µM*,i
CN1/C(=C\C(=O)COC(=O)c2ccccc2O)C(C)(C)c2ccccc21,-27%,-6%,i,1%,-19%,i
CCc1ccc(C(C)NC(=S)NCc2ccc(F)cc2)cc1 (configuration not stated),-9%,0%,4.5µM*,-4%,27%,i
COc1ccc(C(=O)/C=C/Nc2ccc([N+](=O)[O-])cc2C)c(OC)c1,-8%,-4%,i,1%,-16%,i
Nc1cc(N2CCOCC2)c(Cl)cc1[N+](=O)[O-],-1%,?,i,-6%,20µM*,i
CC(C)(C)Cc1c(-c2ccc(Cl)cc2)nc2ccc(Br)cn12,0%,.,i,-2%,35µM*,i
COc1ccc(S(=O)(=O)NCCc2csc3nc(-c4ccc(OC)c(OC)c4)nn23)cc1C,.,.,i,-1%,14%,i
COc1ccc2ncc(S(=O)(=O)c3ccccc3)c(N3CCN(c4ccccc4)CC3)c2c1,?,.,i,-2%,16µM*,i
COc1cc(OC)cc(C(=O)O/N=C(\N)c2cccc(C)c2)c1,-49%,-2%,i,2%,?,i
N/C(=N\OC(=O)c1ccccc1)c1ccccn1,-34%,6%,i,-13%,-20%[0.397 µM],i
Cc1ccc2occ(CN3CCOc4ccc(C(C)(O)COc5ccccc5)cc4C3)c(=O)c2c1 (configuration not stated),.,.,.,-5%,.,.
O=C1C=C(c2ccc3ccccc3c2)C[C@@H](c2ccc(Cl)cc2)C1,12%,.,i,-3%,15%,i
CC(O)(c1ccccc1)c1nc(/C=C/c2ccccc2)cs1 (configuration not stated),-27%,.,i,-3%,35µM*,i
CSc1c(-c2ccccn2)c(N)nn1C(=O)C1CCC1,-13%,-6%,i,-3%,11µM*,i
CCOc1ccc(C(C)NC(=S)NCc2ccc(F)cc2)cc1 (configuration not stated),10%,-12%,?,-3%,?,i

# From PubChem
